Laboratory results as given in PubChem BioAssay (NCI).
About 83,000 compounds went through this panel and 20% of them were active in at least one assay; those are over-represented in the sample as a whole.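 The test compound was applied at a single concentration to cells in 96-well plates for 48 hours, and percent growth was recorded.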 Unmarked numbers belong to inactive results. Calls of active or inactive are those of the source. How the source made its calls: active means growth percent below 10; inactive means the rest.

How the values were obtained:
Experiment in all cases: NCI-60 one-dose screen, 48 h (100 = growth as untreated, 0 = no growth, -100 = all killed)
[1] = tested on: HCT-15 colon; conditions: 10 µM unless noted
[2] = tested on: HT29 colon; conditions: 10 µM unless noted
[3] = tested on: SNB-75 CNS; conditions: 10 µM unless noted
[4] = tested on: SNB-19 CNS; conditions: 10 µM unless noted
[5] = tested on: U251 CNS; conditions: 10 µM unless noted
[6] = tested on: PC-3 prostate; conditions: 10 µM unless noted
[7] = tested on: SK-MEL-5 melanoma; conditions: 10 µM unless noted
[8] = tested on: UACC-62 melanoma; conditions: 10 µM unless noted
[9] = tested on: LOX IMVI melanoma; conditions: 10 µM unless noted
[10] = tested on: SK-MEL-28 melanoma; conditions: 10 µM unless noted
[11] = tested on: SK-MEL-2 melanoma; conditions: 10 µM unless noted
[12] = tested on: SN12C renal; conditions: 10 µM unless noted
[13] = tested on: UO-31 renal; conditions: 10 µM unless noted
[14] = tested on: TK-10 renal; conditions: 10 µM unless noted
[15] = tested on: ACHN renal; conditions: 10 µM unless noted
[16] = tested on: CAKI-1 renal; conditions: 10 µM unless noted
[17] = tested on: A498 renal; conditions: 10 µM
[18] = tested on: HL-60(TB) leukemia; conditions: 10 µM unless noted
[19] = tested on: CCRF-CEM leukemia; conditions: 10 µM unless noted
[20] = tested on: EKVX NSCLC; conditions: 10 µM unless noted

CC(=O)OC1CCC2C3CCC4=C/C(=N/OC(=O)c5ccc(N(CCCl)CCCl)cc5)CCC4(C)C3CC(C)C12 (stereo unspecified)
growth [1]: 71.6%
growth [2]: 46.8%
growth [3]: 70.5%
growth [4]: 62.9%
growth [5]: 59.3%
growth [6]: 77.1%
growth [7]: 67.5%
growth [8]: 72.5%
growth [9]: 15.5%
growth [10]: 108%
growth [11]: 104%
growth [12]: 72.6%
growth [13]: -32% (active)
growth [14]: 92.6%
growth [15]: 58.1%
growth [16]: 73.9%
growth [17]: 63.3%
growth [18]: 33.7%
growth [19]: 14.8%

COc1ccc(-n2c(C)nc3cc(OC)c(OC)cc3c2=O)cc1OC
growth [1]: 111%
growth [2]: 106%
growth [3]: 92.2%
growth [4]: 102%
growth [5]: 94.4%
growth [6]: 101%
growth [7]: 104%
growth [8]: 104%
growth [9]: 101%
growth [10]: 109%
growth [20]: 108%
growth [12]: 105%
growth [13]: 94.4%
growth [14]: 102%
growth [15]: 109%
growth [16]: 97.3%
growth [17]: 95.8%
growth [18]: 100%
growth [19]: 98.1%

CC(=O)O[C@H]1CC[C@]2(C)[C@H]3CC[C@]4(C)[C@@H](OC(C)=O)CC[C@H]4[C@@H]3[C@@H](C)[C@]2(O)C1
growth [1]: 108%
growth [2]: 106%
growth [3]: 92.5%
growth [4]: 111%
growth [5]: 111%
growth [6]: 89.6%
growth [7]: 106%
growth [8]: 98.4%
growth [9]: 96.8%
growth [10]: 117%
growth [11]: 99.1%
growth [12]: 101%
growth [13]: 88.7%
growth [14]: 112%
growth [15]: 112%
growth [17]: 105%
growth [19]: 93.1%

CCNc1nc(Cl)nc(NCC)n1
growth [1]: 112%
growth [2]: 107%
growth [3]: 93.6%
growth [4]: 93%
growth [5]: 104%
growth [6]: 89.9%
growth [7]: 98.2%
growth [8]: 102%
growth [9]: 97.9%
growth [10]: 115%
growth [20]: 86.5%
growth [12]: 102%
growth [13]: 77.1%
growth [14]: 116%
growth [15]: 102%
growth [16]: 77.3%
growth [17]: 95.8%
growth [18]: 98.4%
growth [19]: 96.8%

C[C@]12CC[C@@H]3c4ccc(Oc5nc(N6CC6)nc(N6CC6)n5)cc4CC[C@H]3[C@@H]1CCC2=O
growth [1]: 37.4%
growth [2]: 19.3%
growth [3]: 30.3%
growth [4]: 48.8%
growth [5]: 31.9%
growth [6]: 53.8%
growth [7]: 5.82% (active)
growth [8]: 18.4%
growth [9]: -63.1% (active)
growth [10]: 63.5%
growth [11]: 56.4%
growth [12]: 21.5%
growth [13]: 28.6%
growth [14]: 59.6%
growth [15]: 16.3%
growth [16]: 10.9%
growth [17]: -18.5% (active)
growth [18]: -35.6% (active)
growth [19]: 3.37% (active)

CC1CN1CCCCN1CC1C (stereo unspecified)
growth [1]: 103%
growth [2]: 87%
growth [3]: 81.1%
growth [4]: 109%
growth [5]: 104%
growth [6]: 95%
growth [7]: 107%
growth [8]: 113%
growth [9]: 101%
growth [10]: 100%
growth [11]: 80.6%
growth [12]: 109%
growth [13]: 98.4%
growth [14]: 88.8%
growth [15]: 107%
growth [16]: 102%
growth [17]: 107%
growth [18]: 77.4%

CCC1(C)CC(CCNCc2ccccc2O)(c2ccc(C)cc2)CCO1 (stereo unspecified)
growth [1]: 98.3%
growth [2]: 107%
growth [3]: 91.8%
growth [4]: 102%
growth [5]: 99.1%
growth [6]: 99.1%
growth [7]: 97.7%
growth [8]: 103%
growth [9]: 99.8%
growth [10]: 106%
growth [11]: 104%
growth [12]: 105%
growth [13]: 101%
growth [14]: 106%
growth [15]: 102%
growth [16]: 106%
growth [17]: 103%
growth [18]: 97.3%
growth [19]: 103%

COc1cc(C=Nc2cccc(C(=O)O)c2)ccc1N(CCCl)CCCl
growth [1]: 97.8%
growth [2]: 98.1%
growth [3]: 101%
growth [4]: 102%
growth [5]: 100%
growth [6]: 101%
growth [7]: 98.7%
growth [8]: 96.7%
growth [9]: 101%
growth [10]: 103%
growth [11]: 108%
growth [12]: 98.5%
growth [13]: 84.6%
growth [14]: 125%
growth [15]: 81.8%
growth [16]: 95%
growth [17]: 102%
growth [19]: 102%

Cc1c(O)c(CN(CCCl)CCCl)cc(CN(CCCl)CCCl)c1O
growth [1]: 82.7%
growth [2]: 70.8%
growth [3]: 78.9%
growth [4]: 99.7%
growth [5]: 81.6%
growth [6]: 65.8%
growth [7]: 91.7%
growth [8]: 89.1%
growth [9]: 77.4%
growth [10]: 102%
growth [11]: 110%
growth [12]: 72.9%
growth [13]: 70.3%
growth [14]: 100%
growth [15]: 42.5%
growth [16]: 17.6%
growth [17]: 92.4%
growth [18]: 47.1%
growth [19]: 41.8%

N/C(=N/N=C/c1ccncc1)N[N+](=O)[O-]
growth [1]: 97.3%
growth [2]: 101%
growth [3]: 96%
growth [4]: 104%
growth [5]: 97.4%
growth [6]: 97.9%
growth [7]: 103%
growth [8]: 97.3%
growth [9]: 95.5%
growth [10]: 110%
growth [11]: 104%
growth [12]: 95.8%
growth [13]: 93.8%
growth [14]: 94.1%
growth [15]: 101%
growth [16]: 99.2%
growth [19]: 101%

Cn1cc(C2=C(c3cn(C4CCN(Cc5ccccn5)CC4)c4ccccc34)C(=O)NC2=O)c2ccccc21
growth [1]: 85.9%
growth [2]: 14.3%
growth [3]: 57.8%
growth [4]: 101%
growth [5]: 88.4%
growth [6]: 92.2%
growth [7]: 69.2%
growth [8]: 13.7%
growth [9]: 48.5%
growth [10]: 18.7%
growth [20]: 83.4%
growth [12]: 81.1%
growth [13]: 48.4%
growth [14]: 56.3%
growth [15]: 63.8%
growth [16]: 50.8%
growth [17]: 88.1%
growth [18]: 39.8%
growth [19]: 112%

COc1ccc(/C=C\c2cc(OC)c(OC)c(OC)c2)c(NS(=O)(=O)c2ccc(F)cc2)c1O
growth [1]: 6.21% (active)
growth [2]: 12.5%
growth [3]: 34.9%
growth [4]: 37.4%
growth [5]: 19.1%
growth [6]: 31.3%
growth [7]: -28.4% (active)
growth [8]: 40.1%
growth [9]: 19.3%
growth [10]: 63.2%
growth [11]: -6.87% (active)
growth [12]: 28.1%
growth [13]: 48%
growth [14]: 59.3%
growth [15]: 24.4%
growth [16]: 20.8%
growth [19]: 17.4%

NC1CC2CCCCC2CC1(O)c1ccccc1 (stereo unspecified)
growth [1]: 102%
growth [2]: 102%
growth [3]: 80.9%
growth [4]: 103%
growth [5]: 96.4%
growth [6]: 92.8%
growth [7]: 102%
growth [8]: 105%
growth [9]: 91.9%
growth [10]: 111%
growth [11]: 100%
growth [12]: 101%
growth [13]: 83.9%
growth [14]: 96.6%
growth [15]: 104%
growth [16]: 107%
growth [17]: 89.8%
growth [19]: 96%

CCCCCCCCCCCCCC[P+](CCCCCC)(CCCCCC)CCCCCC
growth [1]: 7.54% (active)
growth [2]: -58.2% (active)
growth [3]: -31.4% (active)
growth [4]: 8.99% (active)
growth [5]: -68.4% (active)
growth [6]: -78.1% (active)
growth [7]: -100% (active)
growth [8]: -28.1% (active)
growth [9]: -68.5% (active)
growth [10]: -97.8% (active)
growth [11]: -3.57% (active)
growth [12]: -79.1% (active)
growth [13]: -36.6% (active)
growth [14]: -43.3% (active)
growth [15]: -26% (active)
growth [16]: 4.01% (active)
growth [17]: -48.3% (active)
growth [18]: 43.1%
growth [19]: 26.5%

O=C([O][Hg][c]1ccccc1)c1ccccc1
growth [1]: -62.7% (active)
growth [2]: -14.8% (active)
growth [3]: -4.27% (active)
growth [4]: 56.8%
growth [5]: -31.9% (active)
growth [6]: 35.4%
growth [7]: 5.37% (active)
growth [8]: -42.3% (active)
growth [9]: -80.3% (active)
growth [10]: -61.1% (active)
growth [11]: -33.3% (active)
growth [12]: -85.4% (active)
growth [13]: -92.2% (active)
growth [14]: -86.5% (active)
growth [15]: -90.5% (active)
growth [16]: -89.3% (active)
growth [17]: 40.7%
growth [18]: -53.5% (active)
growth [19]: -33.8% (active)

COc1cc(/C=C\c2cc(OC)c(OC)c(OC)c2)cc(NS(=O)(=O)c2cccc(Cl)c2)c1OC
growth [1]: 10.9%
growth [2]: 15.3%
growth [3]: 64.5%
growth [4]: 41.2%
growth [5]: 11.1%
growth [6]: 35.1%
growth [7]: -29.4% (active)
growth [8]: 36.1%
growth [9]: 20%
growth [10]: 64%
growth [11]: 23.5%
growth [12]: 27.7%
growth [13]: 32.1%
growth [14]: 63.3%
growth [15]: 16.4%
growth [16]: 11.4%
growth [18]: 4.54% (active)
growth [19]: 9.72% (active)

CCCCCC1(CCBr)C(=O)NC(=O)NC1=O
growth [1]: 97.7%
growth [2]: 107%
growth [3]: 99.2%
growth [4]: 111%
growth [5]: 93.4%
growth [6]: 100%
growth [7]: 109%
growth [8]: 108%
growth [9]: 104%
growth [10]: 118%
growth [11]: 105%
growth [12]: 107%
growth [13]: 86.7%
growth [14]: 111%
growth [15]: 102%
growth [17]: 88.4%
growth [19]: 102%
